In PubChem BioAssay:
The source made the active and inactive calls. Unless noted, the rule behind the calls is not given here.

Assays:
[1] = anti-His antibody binders, primary screen, artefact control for SMM control protein annotation, biochemical, small-molecule microarray, 635 nm fluorescence (AID 1128); details: anti-His Alexa647 antibody binding, higher = more signal;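 note: score merges feature fluorescence with signal-to-noise for each printed compound spot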
[2] = test system: Human papillomavirus type 1a E7 protein (residues 1-88); test: HPV1a E7 small-molecule binders, primary screen, biochemical, small-molecule microarray, residues 1-88, 635 nm (AID 1129); details: small-molecule microarray binding, fluorescence 635 nm; higher = more signal
[3] = biological target: Focal adhesion kinase 1 (Homo sapiens) (UniProt Q05397); test: small-molecule microarray binders of FAK, primary screen, biochemical, 635/667 nm fluorescence, BSA, DTT (AID 1130); details: PTK2 binding, 635 nm fluorescence, higher = more signal;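 note: composite of spot emission at 667 nm and signal to noise over triplicate slides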
[4] = test system: Fibrinogen (Alexa647-labelled); test: fibrinogen binders on compound microarrays, profiling panel, artefact control for SMM control-protein annotation, biochemical, small-molecule microarray, 635/667 nm fluorescence (AID 1131); details: fibrinogen-A647 binding fluorescence, higher = more signal;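 note: z-score merges 667 nm fluorescence with per-spot signal-to-noise over triplicate slides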
[5] = biological target: Follistatin (Homo sapiens) (UniProt P19883); test: follistatin binders on small-molecule microarrays, primary screen, biochemical, small-molecule microarray, 635/667 nm fluorescence (AID 1132); details: FST binding, 635 nm fluorescence, higher = more signal
[6] = biological target: Fibroblast growth factor 2 (Homo sapiens) (UniProt P09038); test: FGF2 binders on small-molecule microarrays, primary screen, biochemical, small-molecule microarray, 635/667 nm fluorescence (AID 1133); details: small-molecule microarray binding, FGF2, fluorescence 635/667; higher = more signal
[7] = mitochondrial membrane potential change in A549 cells, profiling panel, cell-based, JC-1 fluorescence, basal, 24 h, 100 nL (AID 1138); details: higher = more signal;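 note: A549 lung adenocarcinoma cells under basal conditions with no added stimulus; test concentration not given here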
Lefty1 = Lefty1 binders on small-molecule microarrays, primary screen, biochemical, small-molecule microarray, 635/667 nm fluorescence (AID 1139); details: small-molecule microarray binding, fluorescence 635/667; higher = more signal
[8] = test system: wheat germ agglutinin (Triticum aestivum), Alexa647-labelled; test: wheat germ agglutinin binders on compound microarrays, profiling panel, artefact control for SMM control-protein annotation, biochemical, small-molecule microarray, 635/667 nm fluorescence (AID 1140); details: WGA-A647 binding, 635 nm fluorescence, higher = more signal;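 note: score merges 667 nm feature emission with signal to noise over triplicate slides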
[9] = biological target: Luciferin 4-monooxygenase (Photinus pyralis) (UniProt P08659); test: firefly luciferase enzyme inhibitors, primary screen, biochemical, luminescence, purified enzyme, 2006 set (AID 1141); details: SteadyGlo luminescence, 30 min, higher = more signal, called active from +8 up or from −8 down;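 note: cell-free assay with purified firefly luciferase at 100 ng per well in PBS; test concentration not given here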
[10] = test system: Wnt5a (protein binding on small-molecule microarray); test: Wnt5a binders on small-molecule microarray, primary screen, biophysical, 635/667 nm fluorescence (AID 1142); details: 635 nm fluorescence, higher = more signal;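 note: fluorescence read at 667 nm with signal to noise per printed feature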
[11] = cell viability in Huh7 cells, primary screen, cytotoxicity control for HCV replication inhibitor project, CellTiter-Glo luminescence, basal, 48 h (AID 1143); details: Huh7 HCV replicon, higher = more signal, called active from +8 up or from −8 down;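 note: Huh7 hepatoma cells carrying a hepatitis C replication reporter with no stimulus; test concentration not given here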
[12] = P. aeruginosa biofilm formation inhibitors, primary screen, PAO1 strain, BacTiter-Glo luminescence, LB-PBS (AID 1144); details: 12 h, higher = more signal
[13] = CREB reporter modulators without forskolin, primary screen, cell-based, PC12, CRE-LacZ reporter, unstimulated (AID 1145); details: no forskolin, luminescence, 4.5 h, higher = more signal, called active from +8 up or from −8 down
[14] = CREB reporter modulators under forskolin, primary screen, cell-based, PC12, CRE-LacZ reporter, forskolin-stimulated (AID 1146); details: luminescence, 4.5 h, higher = more signal, called active from +8 up or from −8 down;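 note: PC12 cells with 6xCRE LacZ reporter stimulated by forskolin 10 µM; beta-galactosidase reporter signal reflecting CREB driven transcription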
[15] = biological target: Streptavidin (Streptomyces avidinii) (UniProt P22629); test: streptavidin binders on small-molecule microarray, primary screen, artefact control for SMM compound annotation, biophysical, 635/667 nm fluorescence (AID 1147); details: streptavidin binding, higher = more signal;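 note: signal reflects streptavidin binding to arrayed compounds as a control protein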
[16] = small-molecule binders of probe aInhba, primary screen, biochemical, small-molecule microarray, 635/667 nm fluorescence (AID 1148); details: higher = more signal;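 note: score merges 667nm spot fluorescence with signal-to-noise for antibody binding to printed compounds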
Torsin-1A (Homo sapiens) [17] = biological target: Torsin-1A (Homo sapiens) (UniProt O14656); test: torsin A binders from cell lysate, primary screen, small-molecule microarray, wild-type, 635/667 nm (AID 1149); details: COS7 hTOR1A-WT lysate, 635 nm fluorescence, higher = more signal
Torsin-1A (Homo sapiens) [18] = biological target: Torsin-1A (Homo sapiens) (UniProt O14656); test: small-molecule binders of mutant TOR1A in lysate, primary screen, cell lysate, small-molecule microarray, COS7 lysate, 635/667 nm fluorescence (AID 1150); details: COS7 hTOR1A mutant lysate, 635 nm fluorescence, higher = more signal;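 note: score pools 667 nm emission and signal to noise measuring lysate protein binding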
[19] = test system: Sonic hedgehog protein (Shh); test: small-molecule binders of Shh protein, primary screen, biochemical, small-molecule microarray, 635/667 nm fluorescence (AID 1151); details: small-molecule microarray binding, 635 nm fluorescence; higher = more signal;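 note: Shh protein binding to compounds spotted on small-molecule microarray slides; score combines spot fluorescence intensity with signal-to-noise across triplicate slides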

Chain of Follistatin (Homo sapiens) (P19883 whole entry, looked up): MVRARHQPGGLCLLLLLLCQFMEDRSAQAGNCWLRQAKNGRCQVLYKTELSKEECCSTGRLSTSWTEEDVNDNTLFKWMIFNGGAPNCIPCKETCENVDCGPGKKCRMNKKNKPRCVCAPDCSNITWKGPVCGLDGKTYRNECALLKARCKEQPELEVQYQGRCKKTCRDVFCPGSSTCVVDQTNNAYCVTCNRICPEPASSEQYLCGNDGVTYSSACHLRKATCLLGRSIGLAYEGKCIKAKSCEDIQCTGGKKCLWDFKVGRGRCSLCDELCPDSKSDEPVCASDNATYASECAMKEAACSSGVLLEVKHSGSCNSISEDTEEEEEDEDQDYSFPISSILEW
Chain of Torsin-1A (Homo sapiens) (O14656 whole entry, looked up): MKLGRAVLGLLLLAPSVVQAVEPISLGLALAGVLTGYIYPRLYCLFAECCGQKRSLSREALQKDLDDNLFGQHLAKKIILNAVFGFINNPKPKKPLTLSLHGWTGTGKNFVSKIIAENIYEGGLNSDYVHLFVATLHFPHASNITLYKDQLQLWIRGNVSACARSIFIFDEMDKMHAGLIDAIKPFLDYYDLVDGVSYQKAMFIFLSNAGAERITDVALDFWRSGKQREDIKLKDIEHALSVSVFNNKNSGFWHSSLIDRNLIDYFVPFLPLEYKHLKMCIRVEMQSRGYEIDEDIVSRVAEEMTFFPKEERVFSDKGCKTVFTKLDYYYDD
Chain of Luciferin 4-monooxygenase (Photinus pyralis) (P08659 whole entry, looked up): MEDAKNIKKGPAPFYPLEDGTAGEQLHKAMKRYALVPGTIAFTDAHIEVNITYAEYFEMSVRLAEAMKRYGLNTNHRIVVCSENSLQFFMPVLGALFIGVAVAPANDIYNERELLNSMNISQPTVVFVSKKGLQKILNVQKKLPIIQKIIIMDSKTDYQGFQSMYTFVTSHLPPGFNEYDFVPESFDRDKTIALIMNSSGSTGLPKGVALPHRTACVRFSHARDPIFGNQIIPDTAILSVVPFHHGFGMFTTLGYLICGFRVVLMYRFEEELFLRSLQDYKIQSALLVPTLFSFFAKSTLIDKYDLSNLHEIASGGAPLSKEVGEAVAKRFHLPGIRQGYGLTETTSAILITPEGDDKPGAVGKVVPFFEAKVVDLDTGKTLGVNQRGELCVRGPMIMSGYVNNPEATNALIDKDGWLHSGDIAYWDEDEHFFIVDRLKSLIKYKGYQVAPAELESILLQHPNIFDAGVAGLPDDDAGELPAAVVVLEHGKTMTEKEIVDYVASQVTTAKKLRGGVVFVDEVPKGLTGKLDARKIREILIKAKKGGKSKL
Chain of Fibroblast growth factor 2 (Homo sapiens) (P09038 whole entry, looked up): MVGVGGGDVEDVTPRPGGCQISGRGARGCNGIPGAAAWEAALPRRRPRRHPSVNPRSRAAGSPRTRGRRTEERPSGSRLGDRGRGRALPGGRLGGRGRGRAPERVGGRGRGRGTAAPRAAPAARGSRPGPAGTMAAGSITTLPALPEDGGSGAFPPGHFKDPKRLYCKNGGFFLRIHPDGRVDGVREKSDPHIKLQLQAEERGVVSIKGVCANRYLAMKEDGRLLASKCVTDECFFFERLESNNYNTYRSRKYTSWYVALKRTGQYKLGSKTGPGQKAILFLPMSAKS
Chain of Focal adhesion kinase 1 (Homo sapiens) (Q05397 whole entry, looked up): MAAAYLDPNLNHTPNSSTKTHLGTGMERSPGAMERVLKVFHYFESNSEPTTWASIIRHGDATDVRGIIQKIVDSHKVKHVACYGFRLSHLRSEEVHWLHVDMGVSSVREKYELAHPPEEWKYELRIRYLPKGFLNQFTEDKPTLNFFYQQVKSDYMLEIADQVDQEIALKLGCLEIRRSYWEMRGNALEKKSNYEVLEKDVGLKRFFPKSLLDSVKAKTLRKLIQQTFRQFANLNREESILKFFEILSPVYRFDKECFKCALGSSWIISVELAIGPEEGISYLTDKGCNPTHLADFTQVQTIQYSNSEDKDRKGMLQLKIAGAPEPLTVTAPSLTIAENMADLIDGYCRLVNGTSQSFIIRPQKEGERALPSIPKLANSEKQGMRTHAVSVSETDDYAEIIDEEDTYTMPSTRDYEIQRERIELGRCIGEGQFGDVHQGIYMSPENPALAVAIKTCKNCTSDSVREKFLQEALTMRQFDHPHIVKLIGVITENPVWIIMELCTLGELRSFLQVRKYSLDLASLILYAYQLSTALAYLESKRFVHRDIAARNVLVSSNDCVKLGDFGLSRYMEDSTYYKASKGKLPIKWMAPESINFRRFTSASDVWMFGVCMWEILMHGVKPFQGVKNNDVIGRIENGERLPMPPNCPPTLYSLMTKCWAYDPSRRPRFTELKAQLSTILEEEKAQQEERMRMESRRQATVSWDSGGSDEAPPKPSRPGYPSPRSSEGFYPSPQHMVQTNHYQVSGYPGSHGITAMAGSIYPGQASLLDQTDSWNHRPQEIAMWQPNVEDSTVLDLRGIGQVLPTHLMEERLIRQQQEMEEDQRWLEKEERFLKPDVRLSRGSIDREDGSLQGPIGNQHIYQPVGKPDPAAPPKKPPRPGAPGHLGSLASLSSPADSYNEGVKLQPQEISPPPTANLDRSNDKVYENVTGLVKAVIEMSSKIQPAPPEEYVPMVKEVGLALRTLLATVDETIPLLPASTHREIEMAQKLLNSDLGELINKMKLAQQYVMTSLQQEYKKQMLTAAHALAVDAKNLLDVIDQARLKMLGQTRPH
Chain of Streptavidin (Streptomyces avidinii) (P22629 whole entry, looked up): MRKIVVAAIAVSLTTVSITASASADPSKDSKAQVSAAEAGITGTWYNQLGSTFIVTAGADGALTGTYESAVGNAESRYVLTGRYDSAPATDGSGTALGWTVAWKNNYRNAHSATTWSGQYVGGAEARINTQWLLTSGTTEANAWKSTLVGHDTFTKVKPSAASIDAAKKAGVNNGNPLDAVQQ

Row | Structure (SMILES) | composite z-score [1] | composite z-score [2] | composite z-score [3] | composite z-score [4] | composite z-score [5] | composite z-score [6] | z-score [7] | composite z-score (Lefty1) | composite z-score [8] | z-score [9] | composite z-score [10] | z-score [11] | z-score [12] | z-score [13] | z-score [14] | composite z-score [15] | composite z-score [16] | composite z-score (Torsin-1A (Homo sapiens) [17]) | composite z-score (Torsin-1A (Homo sapiens) [18]) | composite z-score [19]
1 | CO[C@H]1O[C@H](CO)[C@@H](OC(=O)Nc2ccccc2-c2ccccc2)[C@H](OC(=O)Nc2ccc3c(c2)OCO3)[C@H]1OC(=O)Nc1ccc2c(c1)OCO2 | 1.02 | 1.24 | 1.11 | 0.941 | 1.23 | 0.993 | -0.499 | 0.63 | 1.1 | -6.15 (inactive) | 0.35 | -1.48 (inactive) | -0.158 (inactive) | 0.792 (inactive) | -0.97 (inactive) | 0.144 | 0.271 | 0.5 | 0.723 | 1.42
2 | COc1cccc(/C=C/C=O)c1 | 0.0592 | 0.203 | -0.0159 | -1.77 | 0.261 | 0.316 | 1.47 | -0.0262 | 0.205 | -1.36 (inactive) | 0.279 | -0.0204 (inactive) | -0.301 (inactive) | 0.0026 (inactive) | 0.599 (inactive) | -0.283 | 0.156 | 0.582 | 0.351 | 0.0757
3 | CCCNC(=O)[C@@H]1c2ccccc2C(=O)N(C(C)C)[C@H]1c1ccc(CO)cc1 | 3 | -0.645 | -0.19 | -0.29 | -0.577 | -0.517 | 1.39 | -0.371 | -0.03 | 0.407 (inactive) | -0.122 | -0.0095 (inactive) | -0.521 (inactive) | -0.412 (inactive) | 0.211 (inactive) | -0.0547 | 0.0658 | -0.215 | 0.0984 | -0.121
4 | CN1C(=O)C2C=CC(C(O)c3cccc(O)c3)N(Nc3ccccc3)C2C1=O (stereo not given) | 0.71 | 0.545 | 0.214 | 0.441 | 0.214 | -0.191 | 1.19 | 0.152 | 0.275 | 0.991 (inactive) | 0.0652 | 0.656 (inactive) | 0.373 (inactive) | 0.0501 (inactive) | 0.233 (inactive) | -0.404 | 0.142 | -0.379 | 0.548 | -0.128
5 | COC(=O)c1c(CC[C@@H](CO)NC(=O)N[C@H](Cn2cc(C3(O)CCCCC3)nn2)C(C)C)oc(C(C)=O)c1C(=O)OC | 1.56 | 0.737 | -0.0722 | 0.627 | 1.23 | 1.26 | 0.131 | 1.23 | 0.947 | -0.0595 (inactive) | 0.359 | -2.81 (inactive) | -0.875 (inactive) | 1.34 (inactive) | -1.13 (inactive) | 1.31 | -0.0523 | 0.881 | 0.756 | 1.59
6 | CCOC(=O)C1=CC[C@@H](c2ccc(OCc3ccccc3)c(OC)c2)N(S(=O)(=O)c2ccc(C)cc2)[C@H]1c1ccc(SC)cc1 | 1.44 | 1.24 | 0.398 | 0.715 | 0.761 | 0.159 | -0.219 | 0.542 | 0.71 | 0.107 (inactive) | 0.683 | -1.51 (inactive) | 0.765 (inactive) | 0.967 (inactive) | 0.137 (inactive) | 1.42 | 0.113 | 1.28 | 1.4 | 0.249
7 | C=C(/C(=C/C[C@H](OC(C)=O)c1cccc(OCCO)c1)c1cnc2ccccc2c1)C(C)C | -0.373 | 0.68 | 0.151 | -0.325 | 1.36 | 0.429 | 1.61 | 1.08 | 0.961 | -1.19 (inactive) | 0.217 | -0.262 (inactive) | 0.424 (inactive) | 5.97 (inactive) | -0.323 (inactive) | 0.653 | 0.124 | 0.04 | 0.491 | 2
8 | COC(=O)CCCCCCC(=O)Nc1ccc(NC(=O)CCCC[P+](c2ccccc2)(c2ccccc2)c2ccccc2)cc1 | 0.703 | 0.289 | -0.507 | -0.722 | 1.01 | 0.626 | 0.679 | 1.23 | 0.0334 | 1.3 (inactive) | 0.38 | -0.238 (inactive) | -0.873 (inactive) | 0.575 (inactive) | -1.85 (inactive) | 0.352 | -0.0645 | 0.463 | 0.28 | 1.89
9 | Cc1ccc(S[C@]2(C(=O)NCC(F)(F)F)CC(=O)N(C3CCCCC3)[C@@H]2c2ccc(CO)cc2I)cc1 | 0.21 | 1.21 | 0.543 | 0.774 | 0.969 | 0.621 | 2.17 | 0.465 | 0.395 | -0.691 (inactive) | -0.0208 | -1.76 (inactive) | 1.13 (inactive) | 0.622 (inactive) | 0.343 (inactive) | 0.864 | 0.0074 | -0.357 | 1.19 | 0.834
